This passage reports Percent Effect results from ChEMBL document CHEMBL3988442, “University of Dundee, Small-Polar-MMV Screening Library” (2021).

Assay [1] addresses T1, Aspartate--tRNA(Asp/Asn) ligase (Mycobacterium tuberculosis (strain ATCC 25618 / H37Rv)) (UniProt P9WFW3).
T1 sequence (whole entry): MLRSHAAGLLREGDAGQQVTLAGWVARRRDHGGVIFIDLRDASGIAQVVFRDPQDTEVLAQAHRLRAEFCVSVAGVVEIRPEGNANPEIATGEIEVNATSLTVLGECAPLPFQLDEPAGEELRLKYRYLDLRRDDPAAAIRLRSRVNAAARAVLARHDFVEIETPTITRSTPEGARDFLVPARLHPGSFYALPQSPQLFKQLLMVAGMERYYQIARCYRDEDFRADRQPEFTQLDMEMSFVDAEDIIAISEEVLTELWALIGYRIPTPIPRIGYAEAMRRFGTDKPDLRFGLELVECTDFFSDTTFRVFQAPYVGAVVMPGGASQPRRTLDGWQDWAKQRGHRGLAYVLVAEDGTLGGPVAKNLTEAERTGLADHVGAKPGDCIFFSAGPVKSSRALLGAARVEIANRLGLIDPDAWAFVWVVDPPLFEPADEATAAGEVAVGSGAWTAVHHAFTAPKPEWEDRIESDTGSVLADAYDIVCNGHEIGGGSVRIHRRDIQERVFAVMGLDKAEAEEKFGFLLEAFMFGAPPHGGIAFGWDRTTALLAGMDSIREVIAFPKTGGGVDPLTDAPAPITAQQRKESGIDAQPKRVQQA
Kind of assay: Assay for Asp RNA synthetase-1 from Mycobacterium tuberculosis. It is filed as functional. Details: scale not given: direction of the effect not stated beside the values. To be noted: 30 µM.

Assay [2] has as its target Shiga toxin 2 (Escherichia coli O157:H7) (UniProt P09385+P09386). The assay is described as follows: E. coli 0.157:H7 Shiga Toxin SOP - stx2 screening assay. The format is functional. On the set-up: scale not given: direction of the effect not stated beside the values. The settings on record: 30 µM.

Structures are written as SMILES.

On to `COCC1CC2(CCN(C(=O)c3ccc(OC)c(Cl)c3)CC2)CO1` (stereo not drawn), for which the Percent Effect in assay [1] was 0.918%; in assay [2], -4.71%.
The corresponding values for `O=C(c1cccc(S(=O)(=O)NCCCc2ncc[nH]2)c1)N1CCOCC1` are 8.25% and -13.2%.
Taken in the same sequence, the figures for `O=C(c1ccc(Br)s1)N1CCN(Cc2ccc(OC(F)(F)F)cc2)CC1` were -3.13% and -21.7%.
The corresponding values for `O=C(CN1CCc2c(ncn2C2CC2)C1)NC1CC1` are -0.0146% and 5.91%.
With `O=C([C@@H]1CCO[C@@H]2CCN(Cc3cccnc3)C[C@H]21)N1CCCCO1`, the Percent Effect in assay [1] is 6.53%; in assay [2] it was -26.6%.
The corresponding values for `Cc1nnc(NCC2(c3ccccc3)CC2)c(C#N)c1C` are 1.73% and 15.4%.
Taken in the same sequence, the figures for `O=c1c2cnc(N3CCCCC3)nc2ccn1-c1ccccc1` were -0.697% and -17.9%.
Taken in the same sequence, the figures for `Cc1ccc(CC(=O)N2CSCC2C(=O)N(C)Cc2ccco2)o1` (stereo not drawn) were 8.09% and 12%.
`COCCN1CCCC(c2nc3c([nH]2)CC(C)(C)CNC3=O)C1` (stereo not drawn): the figures for the Percent Effect in assay [1] and in assay [2] were 2.91% and 0.913%, respectively.
The corresponding values for `Cc1cc(C2CCCN(C(=O)c3ccc(C)[nH]c3=O)C2)n[nH]1` (stereo not drawn) are -1% and 3.9%.
Taken in the same sequence, the figures for `CC(C)c1cc(NC(=O)CN2CCC(N3CCNC3=O)CC2)on1` were 0.0463% and -28.7%.
The corresponding values for `Cc1cc(N2CCC3(CCC(=O)N(CC4CC4)C3)CC2)nc(N)n1` are -0.719% and 0.426%.
Regarding `Cc1noc(C)c1CCC(=O)N1CCN(CCn2cncn2)CC1`, the Percent Effect in assay [1] was 6.07%; in assay [2], -7.17%.
`O=C1CC[C@@H]2[C@@H](CCN2C(=O)c2ccsc2)N1CC1CC1`: the Percent Effect in assay [1] is -5.94%; in assay [2], 1.28%.
The corresponding values for `C[C@@H]1CN(C2(C(=O)N3CCCCCC3)Cc3ccccc3C2)C[C@H](C)O1` are -2.09% and 3.06%.
The corresponding values for `Cc1ccsc1CNC(=O)Cc1c(C)nc2c(c1C)c(=O)[nH]n2C` are -4.18% and 23.7%.
As for `CN(CCNC(=O)c1scnc1Cl)c1ccccc1`, the Percent Effect in assay [1] is 2.87%; in assay [2], -17.4%.
Taken in the same sequence, the figures for `CCC1=N[C@@]2(CC[C@@H]3CN(S(=O)(=O)CC(C)C)C[C@@H]32)C(=O)N1C` were 0.189% and -1.16%.
`Cc1nc(C)c(CC(=O)N2C[C@H]3CC[C@@H]2CN(C(=O)N(C)C)C3)c(=O)[nH]1`: the Percent Effect was 0.0987% in assay [1] and -13.6% in assay [2].
The corresponding values for `C1CCCN(c2nc(C3CC3)ns2)CC1` are -2.7% and -28.7%.
The corresponding values for `COCCOc1cccc(C(=O)N2CCCC(n3cccn3)C2)c1` (stereo not drawn) are 1.18% and -14.5%.
Take `Cc1occc1C(=O)N1CCC2(CCC(C(=O)NCC3CC3)O2)CC1` (stereo not drawn): the Percent Effect in assay [1] is -0.182%; in assay [2] it was -6.83%.
`CN(C)C(=O)COCc1cncc2c1CCN(Cc1cnn(C)c1)C2`: the Percent Effect in assay [1] was 6.12%; in assay [2] it was -43%.
Taken in the same sequence, the figures for `CN(C)[C@@H]1CCN(c2ncccn2)[C@H]1Cc1ccccc1` were -0.0594% and -1.36%.
The corresponding values for `CN1CCCC1c1ccc(C(=O)N2CCc3ccccc3C2)s1` (stereo not drawn) are -5.54% and -38.1%.
The corresponding values for `Cc1nc(CN2CCN(CC(=O)Nc3c(C)cccc3C)CC2)no1` are -3.29% and -6.23%.
Consider `CCc1ccc(C(=O)O)cc1S(=O)(=O)Nc1ccc(F)c(C#N)c1`, for which the Percent Effect in assay [1] is 4.35%; in assay [2] it was -1.93%.
The corresponding values for `CCN1C(=O)C(C)(C)c2cc(NC(=O)c3ccco3)ccc21` are 10.8% and -25.1%.
Taken in the same sequence, the figures for `CNS(=O)(=O)c1cccc(CNC(=O)c2c(C)oc(C)c2C)c1` were -7.7% and -67.3%.
